According to PubChem BioAssay AID1159580 (chemical genetic matrix, 2015):
“And” between values parts separate entries of the source, which are not always exact repeats. Identical values can stand only once. The whole screen tested about 5,500 compounds, of which about 2,000 (36%) were called active. Inconclusive results (about 18%) are left out. No stated cut-off is given here; in the data, active means normalized growth mostly below about 0.91 (no sharp cut-off); inconclusive means no clear call, values can overlap the other calls; inactive means mostly above about 0.92. The list shows a part of the results.

Assay: chemical genetic growth profiling, strain panel (AID 1159580);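 further: tested at 20 µM; growth read once vehicle control cultures reached saturation at 30 °C; 1 = growth at the plate median or of vehicle wells; lower values mean less growth of the strain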
Conditions: S. cerevisiae deletion strains, growth OD

Measured: normalized growth

COc1cc([C@@H]2c3cc4c(cc3[C@H](O)[C@H]3COC(=O)[C@@H]23)OCO4)cc(OC)c1OC
inactive: locus YAL021C, strain ccr4, active compounds read low 1 | locus YAL026C, strain drs2, active compounds read low 1.03 | locus YAL030W, strain snc1, active compounds read low 1.02 | locus YBL061C, strain skt5, active compounds read low 1 | locus YBR009C, strain hhf1, active compounds read low 1 | locus YBR021W, strain FUR4, active compounds read low 1.04 | locus YBR023C, strain chs3, active compounds read low 1.02 | locus YBR171W, strain sec66, active compounds read low 1.02 | locus YBR229C, strain ROT2, active compounds read low 1 | locus YBR231C, strain swc5, active compounds read low 1.02 | locus YBR279W, strain paf1, active compounds read low 1.02 | locus YCL011C, strain gbp2, active compounds read low 1.02 | locus YCL016C, strain dcc1, active compounds read low 1.01 | locus YCL029C, strain bik1, active compounds read low 0.983 | locus YCL069W, strain vba3, active compounds read low 1.02 | locus YCR088W, strain abp1, active compounds read low 1.02 | locus YDL005C, strain med2, active compounds read low 1.02 | locus YDL035C, strain GPR1, active compounds read low 0.991 | locus YDL040C, strain nat1, active compounds read low 1.02 | locus YDL074C, strain BRE1, active compounds read low 0.949 | locus YDL101C, strain DUN1, active compounds read low 1.01 | locus YDL134C, strain PPH21, active compounds read low 1.03 | locus YDL185W, strain tfp1, active compounds read low 0.945 | locus YDL192W, strain arf1, active compounds read low 1.01 | locus YDR001C, strain nth1, active compounds read low 1.02 | locus YDR069C, strain doa4, active compounds read low 1.03 | locus YDR101C, strain arx1, active compounds read low 0.98 | locus YDR137W, strain rgp1, active compounds read low 1.05 | locus YDR159W, strain sac3, active compounds read low 1.03 | locus YDR162C, strain NBP2, active compounds read low 1.01 | locus YDR195W, strain ref2 1.04 | locus YDR297W, strain sur2, active compounds read low 1.03 | locus YDR318W, strain mcm21, active compounds read low 0.999 | locus YDR334W, strain swr1, active compounds read low 1.02 | locus YDR335W, strain msn5, active compounds read low 1.02 | locus YDR388W, active compounds read low 0.988 | locus YDR392W, strain spt3, active compounds read low 0.989 | locus YDR502C, strain sam2, active compounds read low 0.989 | locus YEL003W, strain gim4, active compounds read low 1.02 | locus YEL037C, strain rad23, active compounds read low 1.01 | locus YEL061C, strain CIN8 (second series), active compounds read low 1.02 | locus YEL061C, strain CIN8, active compounds read low 1.01 | locus YER015W, strain faa2, active compounds read low 1.02 | locus YER016W, strain bim1, active compounds read low 1.02 | locus YER110C, active compounds read low 0.98 | locus YER111C, strain swi4, active compounds read low 1.01 | locus YER155C, strain BEM2 (second series), active compounds read low 1.02 | locus YER155C, strain BEM2, active compounds read low 0.986 | locus YER167W, strain BCK2, active compounds read low 1 | locus YFR010W, strain ubp6, active compounds read low 1.02 | locus YGL078C, strain dbp3, active compounds read low 0.972 | locus YGL086W, strain mad1, active compounds read low 0.983 | locus YGL167C, strain pmr1, active compounds read low 1.02 | locus YGL173C, strain kem1, active compounds read low 1.02 | locus YGL227W, strain vid30, active compounds read low 1.03 | locus YGL240W, strain doc1, active compounds read low 1.03 | locus YGL248W, strain PDE1, active compounds read low 1.03 | locus YGL253W, strain hxk2, active compounds read low 1.02 | locus YGR135W, strain pre9, active compounds read low 1.02 | locus YGR229C, strain SMI1, active compounds read low 1.02 | locus YGR252W, strain gcn5, active compounds read low 1.17 | locus YHR013C, strain ard1, active compounds read low 1.03 | locus YHR027C, strain rpn1, active compounds read low 1.02 | locus YHR030C, strain SLT2, active compounds read low 0.987 and 0.98 | locus YHR079C, strain IRE1 (second series), active compounds read low 0.983 | locus YHR079C, strain IRE1, active compounds read low 0.983 | locus YHR094C, strain hxt1, active compounds read low 0.999 | locus YHR129C, strain ARP1, active compounds read low 1.01 | locus YHR142W, strain chs7, active compounds read low 1.03 | locus YHR200W, strain rpn10, active compounds read low 0.976 | locus YIL066C, strain RNR3, active compounds read low 1.01 | locus YIL073C, strain SPO22, active compounds read low 0.961 | locus YIL125W, strain kgd1, active compounds read low 0.994 | locus YIR030C, strain dcg1, active compounds read low 0.995 | locus YJL092W, strain hpr5, active compounds read low 1.02 | locus YJL095W, strain BCK1 (second series), active compounds read low 1.02 | locus YJL095W, strain BCK1, active compounds read low 1.05 and 0.988 | locus YJL115W, strain asf1, active compounds read low 1.04 | locus YJL129C, strain trk1, active compounds read low 1.04 | locus YJL134W, strain LCB3, active compounds read low 0.986 | locus YJL154C, strain vps35, active compounds read low 1.01 | locus YJL164C, strain tpk1, active compounds read low 1 | locus YJL166W, strain qcr8, active compounds read low 1.03 | locus YJL168C, strain set2, active compounds read low 0.989 | locus YJL187C, strain SWE1 (second series), active compounds read low 1.01 | locus YJR043C, strain POL32, active compounds read low 1.01 | locus YJR066W, strain TOR1, active compounds read low 0.917
